# Source: PubChem (several laboratories)
# Sampled rows, rich in hits. Any-hit rate of the full collection: about 6.6%.
# Mdm2 MdmX PPI – inhibitors of human Mdm2/MdmX interaction; O15151+Q00987; SaOS-2 split-luciferase Mdm2/MdmX complementation, luminescence; inhibition, % at 8 µM; 3% of 330,000 active;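 active = inhibition of at least 50% at 8 µM in the primary screen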
# Target sequence (O15151 whole entry, looked up): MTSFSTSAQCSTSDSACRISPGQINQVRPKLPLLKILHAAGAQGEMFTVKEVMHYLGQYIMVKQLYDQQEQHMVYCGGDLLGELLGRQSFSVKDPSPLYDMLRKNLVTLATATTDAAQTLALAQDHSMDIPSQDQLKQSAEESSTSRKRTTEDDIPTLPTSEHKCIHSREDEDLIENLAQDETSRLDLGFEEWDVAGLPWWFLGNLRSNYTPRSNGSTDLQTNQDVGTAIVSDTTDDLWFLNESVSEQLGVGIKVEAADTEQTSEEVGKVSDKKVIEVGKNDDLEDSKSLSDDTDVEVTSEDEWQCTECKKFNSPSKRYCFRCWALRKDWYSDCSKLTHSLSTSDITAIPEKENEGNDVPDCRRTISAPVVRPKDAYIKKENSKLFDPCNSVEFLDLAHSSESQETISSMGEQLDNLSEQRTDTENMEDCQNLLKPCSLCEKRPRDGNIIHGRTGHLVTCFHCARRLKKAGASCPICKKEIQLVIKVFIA
# Target sequence (Q00987 whole entry, looked up): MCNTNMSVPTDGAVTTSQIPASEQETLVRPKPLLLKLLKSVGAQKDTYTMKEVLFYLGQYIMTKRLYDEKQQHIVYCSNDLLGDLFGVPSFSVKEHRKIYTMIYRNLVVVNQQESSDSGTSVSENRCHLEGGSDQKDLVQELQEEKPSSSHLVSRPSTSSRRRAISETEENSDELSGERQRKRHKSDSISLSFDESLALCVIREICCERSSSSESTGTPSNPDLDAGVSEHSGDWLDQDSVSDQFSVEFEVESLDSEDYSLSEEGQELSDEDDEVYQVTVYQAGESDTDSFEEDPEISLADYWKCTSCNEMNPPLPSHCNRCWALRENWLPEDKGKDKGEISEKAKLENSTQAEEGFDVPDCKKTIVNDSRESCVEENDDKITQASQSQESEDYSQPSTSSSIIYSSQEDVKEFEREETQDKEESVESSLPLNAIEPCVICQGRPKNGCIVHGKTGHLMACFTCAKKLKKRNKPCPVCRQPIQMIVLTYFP
# MPTP inh – permeability transition pore inhibition | isolated mouse mitochondria, Ca2+ swelling absorbance, 30 min | inhibition, % at 10 µM | 1.4% of 360,000 active | AID 602449;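 active = inhibition of 50% or more, scaled per plate between neutral and stimulator controls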
# CSC inhib – cancer stem cell inhibition. cancer stem cell-like cells viability, luminescence. inhibition, % at 7.5 µM. 1.1% of 300,000 active; in the data active = inhibition above about 75%; inconclusive = no clear call, values can overlap the other calls; tested in HMLE shEcad cells
# NR3A LBD binder – NR3A (human) ligand-binding domain modulation; NR3A LBD differential scanning fluorimetry, Tm shift; 0% = protein alone, 100% = glycine-bound protein; Tm shift relative to glycine control, % at 25 µM; 2.5% of 340,000 active; AID 1259313;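 active = melting temperature shift of at least 10% of the positive control shift, at one fixed dose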
# Beta cell apopt – blocks beta cell apoptosis. INS-1E cytokine-induced death, ATP luminescence, 48 h; percent of positive-control rescue, neutral wells zero. protection from apoptosis, % (concentration not given with the values). 0.8% of 300,000 active. AID 435005;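 active = Every replicate reaches about 75%, or at least half do and their mean reaches it too, limit read from the data; inconclusive = At least half of replicates reach the limit but their mean does not; inactive = Under half of replicates reach the limit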;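 also: higher means more ATP so stronger rescue from cytokine killing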
# Gli-Sufu block – Gli-Sufu pathway antagonism | Sufu-KO-LIGHT fibroblasts, Gli luciferase reporter luminescence | inhibition, % at 5 µM | 0.74% of 340,000 active;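 active = inhibition above about 55%, limit read from the data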
# MPTP counter – mitochondrial membrane potential, counter-screen; shares compounds with MPTP inh; inhibition, % at 10 µM; 78% of 5,000 active; isolated mitochondria, Rhodamine 123 fluorescence; in the data active = inhibition above about 22%
# MPTP swell DR – dose response confirmation of mitochondrial permeability transition pore inhibitors | shares compounds with MPTP inh | isolated mitochondria swelling, absorbance | IC50, µM | 58% of 780 active | AID 651561; in the data active = IC50 below about 20 µM
# MPTP counter DR – counter-screen for mitochondrial permeability transition pore inhibitors, dose response | shares compounds with MPTP inh | isolated mitochondria counterscreen, fluorescence read-out | IC50, µM | 49% of 780 active | AID 651564; in the data active = IC50 below about 80 µM
# Hits are given with their value; 0 = inactive; ? = inconclusive; - = not tested or not shown.
SMILES,Mdm2 MdmX PPI,MPTP inh,CSC inhib,NR3A LBD binder,Beta cell apopt,Gli-Sufu block,MPTP counter,others
CC(C)(C)OC(=O)N/N=C/c1cc(N=Nc2ccccc2)ccc1O,0,96,0,0,0,0,69,
COC(=O)c1ccc(N2CCN(S(=O)(=O)c3ccc(C)cc3)CC2)c([N+](=O)[O-])c1,0,56,0,0,0,0,65,
O=C(Nc1ccc(F)cc1)Nc1ccc(S(=O)(=O)N2CCCC2)cc1,0,83,-,28,0,0,100,
O=C(Nc1ccc(Cl)cc1)N1CCC(c2ccccc2)C1 (stereo not drawn),0,86,0,0,0,0,91,
COCCN(C(=O)c1ccccc1F)c1nnc(-c2ccc(OC)cc2)s1,0,0,0,0,-,0,-,
CC1(C)SC(=S)N(NC(=O)Nc2cccc3ccccc23)C1N(O)C(=O)Nc1ccccc1 (stereo not drawn),0,95,0,23,0,0,74,
Cc1nc(SCc2nc3ccc(Br)cc3[nH]2)c2oc3ccccc3c2n1,0,0,-,0,0,0,-,
CCOc1cccc(Cc2c[nH]c(=O)[nH]c2=O)c1,-,0,-,-,-,-,-,
COc1cccc(CN2CCNC(=O)C2CC(=O)N(C)C2CCCCC2)c1OC (stereo not drawn),0,0,0,0,0,0,-,
Fc1ccccc1C1c2cccn2CCN1C(=S)Nc1ccc(Br)cc1 (stereo not drawn),0,101,0,0,0,0,92,
CCc1ccc(/C(C)=N/NC(=O)c2ccc(-n3cnnn3)cc2)cc1,0,0,-,0,0,0,-,
Cc1ccccc1C(=O)N1CCC(C(=O)OCc2ccccc2Cl)CC1,0,0,0,0,0,0,-,
Cc1ccc(NC(=O)CN(C)C(=O)c2ccc(NS(=O)(=O)c3cccc([N+](=O)[O-])c3)cc2)cc1,0,0,0,0,0,0,-,
COCC1CCN(C(=O)c2cc(COc3ccc4ncccc4c3)on2)CC1,0,74.0,0,0,0,0,80.6,
CN(CCOc1ccc(Cl)cc1)C(=O)c1cc([N+](=O)[O-])ccc1N1CCOCC1,0,0,0,0,0,0,-,
Cc1ccc(NC(=S)NCc2ccccc2)cc1S(=O)(=O)N1CCCCC1,0,75,-,0,0,0,75,
CN(CC(=O)Nc1cccc(F)c1)C(=O)c1cccc(S(=O)(=O)N2CCN(c3ccc(F)cc3)CC2)c1,-,0,-,0,-,0,-,
CC(C)(C)C(=O)NC(=S)NNC(=O)c1ccc(Cl)cc1Cl,0,76,0,0,0,0,0,
CCOC(=O)COn1c(-c2cccc(Cl)c2)nc2ccc([N+](=O)[O-])cc21,0,57,0,0,0,0,81,
C[C@H](CO)N1C[C@H](C)[C@@H](CN(C)C(=O)Nc2ccccc2)Oc2ccc(NC(=O)Cc3ccccc3)cc2C1=O,0,0,-,0,0,0,-,
COc1ccccc1N(C(C)=O)C1=C(Cl)C(=O)c2ccccc2C1=O,-,51,-,-,-,-,95,
Cc1cc(C(=O)COC(=O)c2nn(C)c(=O)c3ccccc23)c(C)n1C,-,0,-,0,-,0,-,
Cc1ccccc1CN1CCN(CC(=O)NCCCN2CCN(c3ccc(F)cc3)CC2)C1=O,0,56,0,0,0,0,0,
CC(C)OC(=O)NC(C)(C)COC(=O)Nc1cccc(Cl)c1,0,82,-,0,0,0,96,
O=C(c1cc(COc2ccc3ncccc3c2)on1)N1CCCCCC1,0,98.5,0,0,90.7,0,100.6,
SMILES,Mdm2 MdmX PPI,MPTP inh,CSC inhib,NR3A LBD binder,Beta cell apopt,Gli-Sufu block,MPTP counter,others
CCOC(=O)C1=CNS(=O)(=O)NC1c1cccc(O)c1 (stereo not drawn),0,0,-,0,-,0,-,
CC1CCN(c2nc3nonc3nc2Nc2ccc(F)cc2)CC1,0,73,0,0,0,0,75,
COc1cccc(-c2ccc(NC(=O)C3CCCN(Cc4ccccn4)C3)cc2)c1 (stereo not drawn),-,0,-,-,-,-,-,
CCOC(=O)N1CCN(S(=O)(=O)c2ccc(C(=O)N(CCCN(C)C)c3nc4c(F)cc(F)cc4s3)cc2)CC1,0,51.2,0,0,-,0,0,MPTP swell DR=18.9;MPTP counter DR=0
CC(C)CC1C(=O)N(Cc2cn(Cc3ccco3)nn2)CCS(=O)(=O)N1Cc1ccc(-c2ccc(F)cc2)cc1 (stereo not drawn),-,0,-,-,-,-,-,
O=C(Nc1ccc(F)c(Cl)c1)Nc1ccc(Cl)cn1,0,87,0,0,0,0,96,
O=C(Nc1ccccc1C(=O)NCc1cccnc1)c1cccc([N+](=O)[O-])c1,0,0,-,0,0,0,-,
COc1ccccc1NC(=S)NCCSc1ccc(Cl)cc1,0,0,0,0,0,0,-,
CCCN(CC(=O)Nc1cccc(Br)c1)CC(=O)Nc1ccc(F)c(F)c1F,0,74,0,22,0,0,75,
Cc1nn(-c2ccccc2)c(C)c1/C=N/NC(=O)c1cccs1,0,0,-,0,-,0,-,
COc1cc(-c2nnc(SCC(=O)N(C)C3CCS(=O)(=O)C3)o2)cc(OC)c1OC (stereo not drawn),0,0,0,0,0,0,-,
COc1ccc(C(C)=O)cc1CC(=O)Nc1ccc2c(c1)CCC2,0,0,0,0,0,0,-,
Oc1ccc(/C=N/Nc2ccnc3cc(Cl)ccc23)c(O)c1,0,58,0,27,0,0,59,
COCCNC(=O)C1(C)CCN(C(=O)/C=C/c2ccccc2)C1 (stereo not drawn),-,0,-,-,-,-,-,
Cc1c(C(=O)Nc2nnc(C(F)(F)F)s2)oc2ccccc12,0,67,-,0,0,0,0,MPTP swell DR=6.5;MPTP counter DR=<2.5
O=S(=O)(Nc1ccc(Cl)cc1NS(=O)(=O)c1ccccc1)c1ccccc1,-,88.8,-,0,-,0,65.0,
CCOC(=O)/C(C(=O)Nc1ccc(Br)cc1)=C1/NC(C)(C)Cc2ccccc21,0,101,0,0,0,0,89,
CN1CCN(c2nc(-c3ccccc3)c3cc(Cl)ccc3n2)CC1,0,63,0,0,0,0,0,MPTP swell DR=17;MPTP counter DR=77
CCOC(=O)Cn1c(=N)n(CCOc2ccc(OC)cc2)c2ccccc21,0,0,0,0,0,0,-,
O=C(Nc1ccc(Cl)cc1)Nc1cc(S(=O)(=O)N2CCOCC2)ccc1N1CCCC1,0,71,0,0,0,0,73,
CC1(C)SC(=S)N(/N=C/c2ccccc2)C1N(O)C(=O)Nc1ccc([N+](=O)[O-])cc1 (stereo not drawn),0,101,0,14,0,0,98,
Cc1cc(NC(=O)CSc2ccc(-c3ccc(Br)cc3)nn2)no1,0,0,0,0,0,0,-,
Cc1ccc(NC(=S)NCCSc2ccc(Cl)cc2)cc1,0,99.8,0,18.3,0,0,99.4,
